Consider 16 compounds from ChEMBL document CHEMBL1961873, “Compounds: GSK PKIS; Assays: Nanosyn kinase panel” (2012).
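Also: mean value of PRKD2 inhibition, from the GSK PKIS screening panel.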

This test concerns the target T1, Serine/threonine-protein kinase D2 (Homo sapiens) (UniProt Q9BZL6).
T1 sequence (whole entry): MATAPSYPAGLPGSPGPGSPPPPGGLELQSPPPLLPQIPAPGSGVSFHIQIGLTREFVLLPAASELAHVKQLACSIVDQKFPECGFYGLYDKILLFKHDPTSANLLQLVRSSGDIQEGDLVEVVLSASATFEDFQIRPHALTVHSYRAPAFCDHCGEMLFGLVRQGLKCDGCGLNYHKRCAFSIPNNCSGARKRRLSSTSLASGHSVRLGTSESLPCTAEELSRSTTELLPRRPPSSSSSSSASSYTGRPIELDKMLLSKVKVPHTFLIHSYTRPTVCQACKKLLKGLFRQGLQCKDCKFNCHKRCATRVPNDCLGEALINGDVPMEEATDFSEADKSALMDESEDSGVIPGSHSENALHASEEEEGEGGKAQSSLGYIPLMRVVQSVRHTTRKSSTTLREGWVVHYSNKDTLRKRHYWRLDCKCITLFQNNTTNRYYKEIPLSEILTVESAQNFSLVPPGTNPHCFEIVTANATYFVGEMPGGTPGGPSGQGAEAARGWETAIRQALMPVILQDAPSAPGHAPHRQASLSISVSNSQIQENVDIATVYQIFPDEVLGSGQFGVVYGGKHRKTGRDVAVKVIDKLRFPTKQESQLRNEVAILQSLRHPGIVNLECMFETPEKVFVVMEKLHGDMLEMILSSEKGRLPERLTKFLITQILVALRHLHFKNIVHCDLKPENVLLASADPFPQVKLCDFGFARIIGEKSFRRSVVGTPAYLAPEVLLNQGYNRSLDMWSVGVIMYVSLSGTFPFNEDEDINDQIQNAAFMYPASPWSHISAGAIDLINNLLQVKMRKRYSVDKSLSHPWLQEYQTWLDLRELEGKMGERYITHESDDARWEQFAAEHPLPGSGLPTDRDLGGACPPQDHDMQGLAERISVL
The conditions noted are these: at 1 µM.
What is called inhibition is the relative decrease from the control value, in per cent. Consider `CS(=O)(=O)CCNCc1nc(-c2ccc3ncnc(Nc4ccc(OCc5cccc(C(F)(F)F)c5)cc4)c3c2)cs1`, for which the inhibition was 0.2%. On to `Nc1nccc(-c2c(-c3ccc(F)cc3)ncn2CCCN2CCOCC2)n1`, for which the inhibition was 4.5%. Regarding `NS(=O)(=O)c1ccc(Nc2cc(-c3cccc(O)c3)n[nH]2)cc1`, the inhibition was 7.41%. Consider `NS(=O)(=O)c1cccc(Nc2cc(-c3ccc(F)cc3)n[nH]2)c1`, for which the inhibition was found to be 3.29%. Take `Cc1ccc2c(-c3ccnc(Nc4ccc5c(c4)OCCO5)n3)c(-c3ccc(C(F)(F)F)cc3)nn2n1`: the inhibition worked out at 2.37%. Consider `Cc1cc(O)cc(C)c1/C=C/c1cncc(C(=O)N(C)C)c1`, for which the inhibition stood at 2.05%.

In the case of `CN(C)c1cc2c(Nc3ccc4c(cnn4Cc4ccccc4)c3)ncnc2cn1`, the inhibition worked out at 4.01%.

As to `COC(=O)c1ccc2c(c1)C(=Cc1cc(Br)c(O)c(Br)c1)C(=O)N2`, the inhibition worked out at 3.79%. On to `Nc1nccc(-c2c(-c3ccc(F)cc3)nn3cc(C(F)(F)F)ccc23)n1`, for which the inhibition was 3.04%.

`COc1cccc(-n2nc(C)c3c(N/N=C(\C)c4ccncc4)ncnc32)c1`: the inhibition is -1.17%. In the case of `Cc1cc(Cl)cc2c1NC(=O)C2=NNc1ccc(S(N)(=O)=O)cc1`, the inhibition was 2.34%. For `Cc1ccc(O)cc1Nc1ccnc2ccc(S(C)(=O)=O)cc12`, the inhibition stood at 33.2%. Under `COc1cccc(-n2ncc3c(N/N=C/c4ccc(S(C)(=O)=O)cc4)ncnc32)c1` stands -2.8%; under `NS(=O)(=O)c1ccc(-c2cc3ccncc3cc2OCc2ccccc2)cc1`, 4.54%. Under `Cc1ccc2c(c1)/C(=N/Nc1ccc(S(N)(=O)=O)cc1)C(=O)N2` stands 1.97%.

Regarding `CCCN1CCCC(c2ccc(Nc3nc(Nc4cc(F)ccc4C(N)=O)c4cc[nH]c4n3)c(OC)c2)C1` (stereo unspecified), the inhibition was 81.1%.
